Source: PubChem BioAssay (several laboratories)
Sampled rows, rich in hits. Any-hit rate of the full collection: about 0.79%.
LANA-H2A inh = blockers of LANA interaction with H2A/H2B – biochemical, FP readout, HTS, primary screen; cell-free LANA-H2A/H2B peptide, fluorescence polarization; inhibition, % (test concentration not listed); actives 0.6% (n = 320,000); in the data active means inhibition mostly above about 10%, no sharp cut-off; inactive means mostly below about 6.7%
DAGLB inh = DAGLB lipase inhibitors, primary screen, biochemical, fluorescence, HTS; Diacylglycerol lipase-beta (Homo sapiens), Q8NCG7; HEK293T DAGLB membrane lysate, EnzChek fluorogenic substrate; inhibition, % at 5.17 µM; actives 0.059% (n = 340,000); AID 504411, 2011; in the data active means inhibition above about 34%;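 further: 0% = enzyme with vehicle and 100% = wells lacking enzyme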
hiPSC survival = enhancers of single-cell hiPSC survival, primary screen, ATPlite luminescence. 100% = ROCK inhibitor wells, 0% = DMSO. actives 0.044% (n = 360,000). survival enhancement, % at 20 µM; in the data active means survival enhancement above about 18%;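 further: cells exposed to compounds for 16 hours before the ATP read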
HDAC3 inhib = HDAC3 deacetylase inhibitors, primary screen, biochemical, fluorescence, cell-free homogeneous. actives 0.15% (n = 320,000). inhibition, % at 8.3 µM. Histone deacetylase 3 (Homo sapiens), O15379. recombinant HDAC3, fluorogenic peptide/trypsin coupled; in the data active means inhibition above about 26%, passing the limit was not always enough
Target sequence (O15379 whole entry, looked up): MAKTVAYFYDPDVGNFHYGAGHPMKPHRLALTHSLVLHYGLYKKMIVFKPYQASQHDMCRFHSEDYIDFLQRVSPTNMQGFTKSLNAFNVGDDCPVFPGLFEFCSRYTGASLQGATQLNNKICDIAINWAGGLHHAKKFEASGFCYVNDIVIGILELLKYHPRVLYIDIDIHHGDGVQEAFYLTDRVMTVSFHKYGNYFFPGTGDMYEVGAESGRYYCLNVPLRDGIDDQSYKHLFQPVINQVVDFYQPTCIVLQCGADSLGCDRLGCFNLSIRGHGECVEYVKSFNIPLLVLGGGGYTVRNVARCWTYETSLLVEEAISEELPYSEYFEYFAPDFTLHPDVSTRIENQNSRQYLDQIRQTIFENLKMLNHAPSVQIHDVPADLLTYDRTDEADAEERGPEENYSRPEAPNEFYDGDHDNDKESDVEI
Starred values were filed as active, the others as inactive; nt = no result shown; + = active, no number.

SMILES	LANA-H2A inh	DAGLB inh	hiPSC survival	HDAC3 inhib
O=C(COC(=O)CCN=C1NS(=O)(=O)c2ccccc21)NNC(=O)c1ccc(Cl)cc1	1	4	0	1
Cc1n[nH]c(=O)c2c(NC(=O)CSc3nnc(-c4ccco4)n3C)oc(C)c12	92*	2	0	-2
CCN1CCN(c2nc(N)c([N+](=O)[O-])c(Nc3ccc(C)cc3)n2)CC1	19*	-3	0	-3
CC(C)NS(=O)(=O)c1ccc2c3c(cccc13)CC2	4	-1	1	-16
COc1ccc(Cl)cc1C(=O)NNC(=O)c1cccc([N+](=O)[O-])c1	156*	1	-1	-4
O=C(CSC1=NCCS1)c1ccc(Cl)cc1	-1	-4	0	72*
Cn1c(=O)[nH]c(=O)c2c1nc(N1CCNCC1)n2Cc1cccc2ccccc12	18*	1	-1	3
CC(C)C1COC(c2cccn2Cc2ccccc2Cl)=N1 (stereo unspecified)	20*	-7	0	-3
COc1ccc(C(=O)Nc2ccc(S(=O)(=O)Nc3nccc(C)n3)cc2)cc1	2	-1	-1	-1
Fc1ccccc1N1CCN(C(c2ccccn2)c2nnnn2C2CCCCC2)CC1 (stereo unspecified)	12*	-7	1	-4
CC(C)(C)NS(=O)(=O)c1ccc(NC(=O)C(Sc2ccccc2)c2ccccc2)cc1 (stereo unspecified)	2	-1	0	29*
O=C(NN=Cc1ccccc1C(=O)O)c1cccc(S(=O)(=O)Nc2cccc(C(F)(F)F)c2)c1	0	3	1	4
COc1ccc(OCC(=O)NCCCNC(=O)COc2ccc(OC)cc2)cc1	11*	3	-3	-1
O=C(CN1CCN(Cc2cccc(F)c2)CC1)Nc1ccccc1F	-1	-3	-1	-2
CC1CCCCC12NC(=O)N(CC(=O)OCc1cccc(F)c1)C2=O (stereo unspecified)	0	0	0	-3
CC1=C(C)CS(=O)N(S(=O)(=O)c2ccccc2)C1 (stereo unspecified)	14*	-2	-2	2
COCc1nnc(NC(=O)CCN2C(=O)c3ccccc3C2=O)s1	16*	3	-2	4
NCC1CCC(C(=O)Oc2ccc(CCC(=O)O)cc2)CC1 (stereo unspecified)	-4	2	-1	81*
CC[C@@]1(c2cccc(C)c2)C(=O)N(C(=O)OC)N1C(=O)OC	2	-4	-2	18
O=C(CSC1=NCCS1)N1CCN(c2ccc(Cl)cc2)CC1	3	-6	-2	-4
O=C(COc1ccc(Cl)cc1)Nc1ccc(N2CCN(C(=O)c3ccco3)CC2)cc1	3	-4	0	2
NS(=O)(=O)c1cccc(NC(=O)COc2ncnc3c2cnn3-c2ccccc2)c1	131*	0	0	-3
CCOC(=O)C(Cc1c[nH]c2ccccc12)NC(=O)c1ccccc1Br (stereo unspecified)	-2	1	1	10
CN(C)c1ccc(N=Cc2nc(-c3ccccc3)oc2OC(=O)c2cccc(Cl)c2)cc1	-50	-1	-2	1
CCOC(=O)C(C)C(C)=O (stereo unspecified)	15*	1	1	0
SMILES	LANA-H2A inh	DAGLB inh	hiPSC survival	HDAC3 inhib
COc1ccccc1NC(=O)/C(=C\c1cccs1)NC(=O)c1ccco1	+	1	3	4
O=[N+]([O-])c1ccc(-c2n(-c3ccccn3)c3ccccc3[n+]2-c2ccccn2)cc1	8	3	-1	-1
CC(C)(C)C1(C)OC(=O)C(=Cc2ccc(OCC(=O)Nc3ccccc3)cc2)C(=O)O1 (stereo unspecified)	25*	2	0	-2
Cc1cc(C)cc(N(CCC#N)C(=O)COC(=O)c2ccc(OCc3c(C)noc3C)cc2)c1	-3	-2	0	3
O=C(CN1C(=O)NC2(CCCCC2)C1=O)NCCc1ccccc1	3	0	0	-1
COc1ccccc1CC(=O)Nc1ccc(-c2noc(COc3ccc(Br)cc3)n2)cc1	0	0	3	5
CCCCN(C(=O)C1CC(=O)N(c2ccc3c(c2)OCCO3)C1)c1c(N)n(CCC)c(=O)[nH]c1=O (stereo unspecified)	2	0	0	3
Cc1ccc(C(=O)O)cc1[N+](=O)[O-]	-5	1	2	3
COc1ccc(NC(=O)c2ccc(NC(=O)CSc3nc(N)cc(=O)[nH]3)cc2)cc1	-6	0	0	2
CC(OC(=O)c1ccc(-c2ccc(O)cc2)cc1)C(=O)NC1CCCCC1C (stereo unspecified)	-2	0	0	3
CCC(c1nnnn1-c1c(C)cccc1C)N1CCN(c2ccccn2)CC1 (stereo unspecified)	nt	nt	0	nt
Cc1ccc(CNC(=O)CN(c2ccc(C(C)C)cc2)S(=O)(=O)c2c(C)noc2C)cc1	-6	-7	1	0
CC(C)C[C@H](NC(=O)c1nc[nH]c1C(=O)NCC(=O)OCc1ccccc1)C(=O)OCc1ccccc1	0	-5	0	28*
COc1cc(C(=O)NCC(=O)NCCN2C(=O)S/C(=C\c3ccccc3Cl)C2=O)cc(OC)c1OC	-1	2	0	3
CCN(CCn1cccn1)Cc1nc(-c2ccccc2)no1	-5	0	0	-7
CC(=O)NCC1(O)CCCC(C)C1 (stereo unspecified)	19*	-4	0	-6
CCOc1ccc(Cl)cc1-c1cc(C(=O)Nc2ccc(C(C)C)cc2)[nH]n1	nt	nt	2	nt
Cc1ccc(S(=O)(=O)CCC(=O)OCC(=O)NC2CCS(=O)(=O)C2)cc1 (stereo unspecified)	25*	-6	1	2
Cc1ccc([N+](=O)[O-])cc1NC(=O)Nc1cccc(F)c1	nt	-6	0	nt
CCCCn1nc(-c2ccccc2)c2nc3ccccc3nc21	25*	nt	nt	-5
O=C(CN1CCN(Cc2ccccc2)CC1)N/N=C\C=C/c1ccco1	12*	-1	3	10
O=C(c1cccc(C(F)(F)F)c1)c1c[nH]c(C(=O)NCC2CCCO2)c1 (stereo unspecified)	+	-1	0	7
CN(C)c1ccc(/C=N/NC(N)=S)cc1[N+](=O)[O-]	25*	5	0	-4
Cc1cc(C)c(NC(=O)c2cc(C(=O)O)ccc2C(=O)O)c([N+](=O)[O-])c1	12*	0	2	-1
O=C(Cn1cc(C(F)(F)F)ccc1=O)Nc1cc(S(=O)(=O)N2CCOCC2)ccc1Cl	-2	-1	1	-8
Cc1ccc(-n2nc(C)c3onc(C)c3c2=O)cc1	28*	-3	-1	2
COc1ccccc1NC(=S)N1CCN(C(=O)c2ccco2)CC1	16*	1	0	-5
CC1=CC(=C(C#N)c2nc3ccccc3s2)C=C(C)N1CC1CCCO1 (stereo unspecified)	1	4	19	-2
